Reference: PubChem BioAssay (NCI)
The panel holds about 83,000 compounds, 20% with a hit somewhere; the sample as a whole holds those more often.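 Method: cells in 96-well plates; compound added at one concentration; 48 h incubation; percent growth measured; values under 10 scored active.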 A number with no mark means an inactive call. The source made the active and inactive calls.

system: 786-0 renal; experiment: NCI-60 one-dose screen, 48 h (100 = growth as untreated, 0 = no growth, -100 = all killed); settings: 10 µM unless noted

First: CC(C)[C@@H]1C=C2CC[C@H]3[C@](C)(CN)CCC[C@]3(C)[C@H]2CC1
Second: CC1(C)CN(CCNc2nccc(-c3c(-c4cccc(O)c4)nc4sccn34)n2)S(=O)(=O)N1
The growth of the first is higher: 78% for the first, 50.6% for the second.

Compared with `CCNC(=O)c1ccc2c(c1)nc(-c1ccc(Cl)cc1)n2-c1cc(C(C)(C)C)[nH]n1`, `CCc1c(C)c2ccc(O)c(-c3cc(-c4ccccc4)c(C#N)c(=O)[nH]3)c2oc1=O` is higher in growth: 27.7% for the first, 105% for the second.

`C=C(C)[C@@H]1CC[C@]2(C(=O)NS(=O)(=O)c3ccccc3)CC[C@]3(C)[C@H](CC[C@@H]4[C@@]5(C)CC[C@H](OC(=O)NS(=O)(=O)c6ccccc6)C(C)(C)[C@@H]5CC[C@]43C)[C@@H]12` was tested, and the growth was -43.5% (active).

system: COLO 205 colon; experiment: as above; settings: 10 µM unless noted

Going from `FC(F)(F)c1cc(-c2nnc3n2N=C(Cl)CS3)cc(C(F)(F)F)c1` to `NC(=S)N1N=C(c2ccc(Cl)cc2)CC1c1cc2ccccc2[nH]c1=O` (stereo unspecified), the growth rises from 96.5% to 115%.

Going from `COc1ccc(/C=C/c2nc3ccccc3c(=O)n2-c2ccc(C#Cc3ccc(C(C)(C)C)cc3)cc2C)c(OC)c1` to `COc1ccc(-c2nc3ccccc3n3cccc23)cc1`, the growth rises from 97.9% to 120%.

Compared with `Cc1cc(O)c2cc3c(O)c(O)ccc3cc2c1`, `COc1cc2c(c(OC)c1O)C(=O)C(OC)C(c1ccc(O)c(O)c1)O2` (stereo unspecified) is lower in growth: 123% for the first, 88% for the second.

First: CCOC(=O)c1cc(C(=O)OCC)c(C)nc1C
Second: CCOC(=O)C(CCCCC(NC(C)=O)(C(=O)OCC)C(=O)OCC)(NC(C)=O)C(=O)OCC
The growth of the first is higher: 109% for the first, 107% for the second.

First: Cc1cccc(N=NC(=S)NNc2cccc(C)c2)c1
Second: CC(C)c1nc2ccccc2n1CC(=O)N/N=C/c1cccc(O)c1
The growth of the first is higher: 116% for the first, 108% for the second.

Compared with `COc1ccc(Oc2nc(Nc3ccc(N4CCOCC4)cc3)ncc2NC(=O)Nc2cccc(OC)c2)cc1`, `COc1ccc2[nH]cc(C3(c4c[nH]c5ccc(OC)cc45)C(=O)Nc4ccc(F)cc43)c2c1` is higher in growth: 17.8% for the first, 72.9% for the second.

Compared with `CC(=O)Oc1c(Cl)c(Cl)c(Cl)c(Cl)c1Cl`, `CC(=O)Nc1c(Br)cc2c(c1Br)Cc1cc(Br)ccc1-2` is lower in growth: 106% for the first, 35% for the second.

Going from `Cc1ccc(C(CN(C)C)C(=O)c2ccccc2)cc1` (stereo unspecified) to `CCOC(=O)C1C(=O)C=C(c2ccccc2)CC1c1sc(N(C)Cc2ccccc2)nc1Cl` (stereo unspecified), the growth rises from 43.5% to 100%.

`COc1cc(/C=C2\CN(C(=O)OC(C)(C)C)C/C(=C\c3ccc(O)c(OC)c3)C2=O)ccc1O` and `COc1cc(C2CC(=O)Nc3c2cnn3C)cc(OC)c1OC` (stereo unspecified) are the same in growth: 110% for the first, 110% for the second.

First: O=S1(=O)NCCN1CCNc1nccc(-c2c(-c3cccc(O)c3)nc3sccn23)n1
Second: CC1(C)CN(CCNc2nccc(-c3c(-c4cccc(O)c4)nc4sccn34)n2)S(=O)(=O)N1
The growth of the first is higher: 42.4% for the first, 32.1% for the second.

First: CNCCCn1c2c(c3ccc(Cl)cc3c1=O)C(=O)c1cc(OC)cnc1-2
Second: CCc1c(C)c2ccc(O)c(-c3cc(-c4ccccc4)c(C#N)c(=O)[nH]3)c2oc1=O
The growth of the first is lower: 51.9% for the first, 115% for the second.

Going from `C[C@@H]1N=C(c2ccc3ccccc3c2)Nc2nc3ccccn3c2C1=O` to `CCNC(=O)c1ccc2c(c1)nc(-c1ccc(Cl)cc1)n2-c1cc(C(C)(C)C)[nH]n1`, the growth rises from 22.8% to 51.8%.

Compared with `CC(=O)Nc1ccc(/C=N/N2CCCCCC2)cc1`, `COc1cc(-c2nn(C(=O)NCCN3CCN(C)CC3)cc2-c2ccncc2)ccc1Cl` is lower in growth: 110% for the first, 50.9% for the second.

For `C=C(C)[C@@H]1CC[C@]2(C(=O)NS(=O)(=O)c3ccccc3)CC[C@]3(C)[C@H](CC[C@@H]4[C@@]5(C)CC[C@H](OC(=O)NS(=O)(=O)c6ccccc6)C(C)(C)[C@@H]5CC[C@]43C)[C@@H]12`, the growth was 31.8%.

In the case of `CN1C(=O)N(C)C2C1NN=c1s/c(=C\c3ccc(Br)cc3)c(=O)n12` (stereo unspecified), the growth is reported as 0.786% (active).
In the case of `O=C1OCC2=C1C(c1ccccc1)c1cc3c(cc1N2CCO)OCO3` (stereo unspecified), the growth is reported as -8.27% (active).
In the case of `COc1cc(OC)cc(-c2ccc(-c3ccc(C(=N)N)s3)s2)c1`, the growth is reported as -78.1% (active).
`Clc1cccc(CNc2c3ccccc3nc3ccccc23)c1` was tested, and the growth was 0.537% (active).
For `O=C1OCC2=C1C(c1ccccc1)c1cc3c(cc1N2CCO)CCC3` (stereo unspecified), the growth was -81.7% (active).
For `C=C1C(=O)O[C@H]2[C@H]1CC/C(COC(=O)NCc1[nH]nc3ccccc13)=C\CC[C@@]1(C)O[C@@H]21`, the growth was -76.7% (active).
With `O=C(/C=C/c1ccccc1)c1c[nH]c2ccccc2c1=O` the growth was 0.617% (active).
In the case of `N=C(N)c1ccc(-c2ccc(-c3ccco3)o2)cc1F`, the growth is reported as -93.4% (active).
In the case of `CC(C)[C@@H]1C=C2CC[C@H]3[C@](C)(CN)CCC[C@]3(C)[C@H]2CC1`, the growth is reported as -89.7% (active).
